{"source": "the supplement of paper PMC10037445", "key": {"RAW-Dual [1]": {"test_system": "RAW-Dual", "experiment": "NF-kB SEAP reporter activity, fold change vs agonist alone; cytotoxicity flag (confluency mask): not cytotoxic; higher = enhanced NF-kB activity", "outline": "(§1)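 Reporter activity is given as fold change relative to agonist-alone wells. To measure it, 50 nL of library stock was pin-tooled onto RAW-Dual macrophages (50,000 cells/well, DMEM, 384-well plates), a PRR agonist followed 1 h later, and cells stayed at 37 °C, 5% CO2. Twenty hours on, supernatant was assayed for IRF (QuantiLuc luminescence) and NF-κB (QuantiBlue, 620 nm absorbance), and wells under 70% of agonist-control IncuCyte confluency in both mask sets were marked cytotoxic.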"}, "RAW-Dual [2]": {"test_system": "RAW-Dual", "experiment": "NF-kB SEAP reporter activity, fold change vs agonist alone; higher = enhanced NF-kB activity", "settings": "library stock concentration (final ~1000-fold dilution): 10 mM, cytotoxicity flag (confluency mask): not cytotoxic", "outline": "as §1"}, "[3]": {"settings": "agonist: ODN 1826 (TLR9) 0.5 ug/mL"}, "[4]": {"settings": "agonist: Pam2CSK4 (TLR2/6) 0.1 ug/mL"}, "[5]": {"settings": "agonist: Pam3CSK4 (TLR2/1) 0.1 ug/mL"}}, "note": "Whole data set: some 2,900 compounds, median “NF-kB SEAP reporter activity, fold change vs agonist alone” near 0.99, cut for the highest 2% near 2.6. The sample holds the highest values, similar compounds and a random draw of the others, so the mix is not that of the screen."}
{"smiles": "COc1ccc2cccc(CCNC(C)=O)c2c1", "note": "(library stock concentration (final ~1000-fold dilution): 10 mM)", "values": [{"measurement": "NF-kB SEAP reporter activity", "setting": "RAW-Dual [1]; agonist: LPS (TLR4) 0.1 ug/mL", "result": 1.33}, {"measurement": "NF-kB SEAP reporter activity", "setting": "RAW-Dual [1]; [3]", "result": 1.09}, {"measurement": "NF-kB SEAP reporter activity", "setting": "RAW-Dual [1]; [4]", "result": 1.03}, {"measurement": "NF-kB SEAP reporter activity", "setting": "RAW-Dual [1]; [5]", "result": 1.19}]}
{"smiles": "COc1c(O)c(C)cc2c1C(=O)c1c(O)cccc1C2=O", "note": "(library stock concentration (final ~1000-fold dilution): 10 mM)", "values": [{"measurement": "NF-kB SEAP reporter activity", "setting": "RAW-Dual [1]; agonist: LPS (TLR4) 0.1 ug/mL", "result": 1.19}, {"measurement": "NF-kB SEAP reporter activity", "setting": "RAW-Dual [1]; [3]", "result": 1.02}, {"measurement": "NF-kB SEAP reporter activity", "setting": "RAW-Dual [1]; [4]", "result": 1.04}, {"measurement": "NF-kB SEAP reporter activity", "setting": "RAW-Dual [1]; [5]", "result": 1.01}]}
{"smiles": "COc1ccc(S(=O)(=O)Nc2cc(-c3c(O)ccc4ccccc34)c(O)c3ccccc23)cc1", "note": "(library stock concentration (final ~1000-fold dilution): 10 mM)", "values": [{"measurement": "NF-kB SEAP reporter activity", "setting": "RAW-Dual [1]; agonist: LPS (TLR4) 0.1 ug/mL", "result": 4.3}, {"measurement": "NF-kB SEAP reporter activity", "setting": "RAW-Dual [1]; [3]", "result": 1.09}, {"measurement": "NF-kB SEAP reporter activity", "setting": "RAW-Dual [1]; [4]", "result": 1.29}, {"measurement": "NF-kB SEAP reporter activity", "setting": "RAW-Dual [1]; [5]", "result": 1.38}]}
{"smiles": "COc1ccc(S(=O)(=O)Nc2cc(-c3c(O)ccc4ccccc34)c(O)c3ccccc23)cc1", "values": [{"measurement": "NF-kB SEAP reporter activity", "setting": "RAW-Dual [2]; agonist: Imiquimod (TLR7) […]", "result": 1.17}, {"measurement": "NF-kB SEAP reporter activity", "setting": "RAW-Dual [2]; agonist: MPLA (TLR4) […]", "result": 1.61}]}
{"smiles": "COc1c(O)c(C)cc2c1C(=O)c1c(O)cccc1C2=O", "values": [{"measurement": "NF-kB SEAP reporter activity", "setting": "RAW-Dual [2]; agonist: Imiquimod (TLR7) […]", "result": 0.981}, {"measurement": "NF-kB SEAP reporter activity", "setting": "RAW-Dual [2]; agonist: MPLA (TLR4) […]", "result": 1.08}]}
{"smiles": "COc1ccc2cccc(CCNC(C)=O)c2c1", "values": [{"measurement": "NF-kB SEAP reporter activity", "setting": "RAW-Dual [2]; agonist: Imiquimod (TLR7) […]", "result": 0.972}, {"measurement": "NF-kB SEAP reporter activity", "setting": "RAW-Dual [2]; agonist: MPLA (TLR4) […]", "result": 0.963}]}
{"smiles": "CCOc1ccc(Cc2cc(C34OCC(CO)(O3)C(O)C(O)C4O)ccc2Cl)cc1", "note": "(stereo not drawn)", "values": [{"measurement": "NF-kB SEAP reporter activity", "setting": "RAW-Dual [2]; agonist: MPLA (TLR4) […]", "result": 1.09}]}
{"smiles": "COc1ccc(CCN(C)CCCC(C#N)(c2ccc(OC)c(OC)c2)C(C)C)cc1OC.Cl", "note": "(stereo not drawn) (library stock concentration (final ~1000-fold dilution): 10 mM)", "values": [{"measurement": "NF-kB SEAP reporter activity", "setting": "RAW-Dual [1]; agonist: LPS (TLR4) 0.1 ug/mL", "result": 1.06}, {"measurement": "NF-kB SEAP reporter activity", "setting": "RAW-Dual [1]; [3]", "result": 0.89}, {"measurement": "NF-kB SEAP reporter activity", "setting": "RAW-Dual [1]; [4]", "result": 0.949}, {"measurement": "NF-kB SEAP reporter activity", "setting": "RAW-Dual [1]; [5]", "result": 1.04}]}
{"smiles": "CCOc1ccc(Cc2cc(C34OCC(CO)(O3)C(O)C(O)C4O)ccc2Cl)cc1", "note": "(stereo not drawn) (library stock concentration (final ~1000-fold dilution): 10 mM)", "values": [{"measurement": "NF-kB SEAP reporter activity", "setting": "RAW-Dual [1]; agonist: LPS (TLR4) 0.1 ug/mL", "result": 0.975}, {"measurement": "NF-kB SEAP reporter activity", "setting": "RAW-Dual [1]; [3]", "result": 1.1}, {"measurement": "NF-kB SEAP reporter activity", "setting": "RAW-Dual [1]; [4]", "result": 1.13}, {"measurement": "NF-kB SEAP reporter activity", "setting": "RAW-Dual [1]; [5]", "result": 0.829}]}
{"smiles": "Cc1ccc([N+](=O)[O-])cc1S(=O)(=O)N(C)C", "note": "(library stock concentration (final ~1000-fold dilution): 10 mM)", "values": [{"measurement": "NF-kB SEAP reporter activity", "setting": "RAW-Dual [1]; agonist: LPS (TLR4) 0.1 ug/mL", "result": 1.07}, {"measurement": "NF-kB SEAP reporter activity", "setting": "RAW-Dual [1]; [3]", "result": 0.867}, {"measurement": "NF-kB SEAP reporter activity", "setting": "RAW-Dual [1]; [4]", "result": 0.994}, {"measurement": "NF-kB SEAP reporter activity", "setting": "RAW-Dual [1]; [5]", "result": 1.36}]}
{"smiles": "CN1CC(=O)N2C(Cc3c([nH]c4ccccc34)C2c2ccc3c(c2)OCO3)C1=O", "note": "(stereo not drawn) (library stock concentration (final ~1000-fold dilution): 10 mM)", "values": [{"measurement": "NF-kB SEAP reporter activity", "setting": "RAW-Dual [1]; agonist: LPS (TLR4) 0.1 ug/mL", "result": 1.17}, {"measurement": "NF-kB SEAP reporter activity", "setting": "RAW-Dual [1]; [3]", "result": 1.18}, {"measurement": "NF-kB SEAP reporter activity", "setting": "RAW-Dual [1]; [4]", "result": 1.13}, {"measurement": "NF-kB SEAP reporter activity", "setting": "RAW-Dual [1]; [5]", "result": 1.11}]}
{"smiles": "COc1ccc(CCN(C)CCCC(C#N)(c2ccc(OC)c(OC)c2)C(C)C)cc1OC.Cl", "note": "(stereo not drawn)", "values": [{"measurement": "NF-kB SEAP reporter activity", "setting": "RAW-Dual [2]; agonist: Imiquimod (TLR7) […]", "result": 0.98}, {"measurement": "NF-kB SEAP reporter activity", "setting": "RAW-Dual [2]; agonist: MPLA (TLR4) […]", "result": 1.03}]}
{"smiles": "Cc1cc([N+](=O)[O-])ccc1NS(=O)(=O)c1cc(Cl)ccc1Cl", "note": "(library stock concentration (final ~1000-fold dilution): 10 mM)", "values": [{"measurement": "NF-kB SEAP reporter activity", "setting": "RAW-Dual [1]; agonist: LPS (TLR4) 0.1 ug/mL", "result": 3.09}, {"measurement": "NF-kB SEAP reporter activity", "setting": "RAW-Dual [1]; [3]", "result": 0.67}, {"measurement": "NF-kB SEAP reporter activity", "setting": "RAW-Dual [1]; [4]", "result": 0.323}, {"measurement": "NF-kB SEAP reporter activity", "setting": "RAW-Dual [1]; [5]", "result": 0.349}]}
{"smiles": "Cc1ccc([N+](=O)[O-])cc1S(=O)(=O)N(C)C", "values": [{"measurement": "NF-kB SEAP reporter activity", "setting": "RAW-Dual [2]; agonist: Imiquimod (TLR7) […]", "result": 0.951}, {"measurement": "NF-kB SEAP reporter activity", "setting": "RAW-Dual [2]; agonist: MPLA (TLR4) […]", "result": 1.14}]}
{"smiles": "O=S(=O)(NCCSSCCNS(=O)(=O)c1cc(Cl)ccc1Cl)c1cc(Cl)ccc1Cl", "values": [{"measurement": "NF-kB SEAP reporter activity", "setting": "RAW-Dual [2]; agonist: Imiquimod (TLR7) […]", "result": 1.13}, {"measurement": "NF-kB SEAP reporter activity", "setting": "RAW-Dual [2]; agonist: MPLA (TLR4) […]", "result": 1.03}]}
{"smiles": "CN1CC(=O)N2C(Cc3c([nH]c4ccccc34)C2c2ccc3c(c2)OCO3)C1=O", "note": "(stereo not drawn)", "values": [{"measurement": "NF-kB SEAP reporter activity", "setting": "RAW-Dual [2]; agonist: Imiquimod (TLR7) […]", "result": 0.955}, {"measurement": "NF-kB SEAP reporter activity", "setting": "RAW-Dual [2]; agonist: MPLA (TLR4) […]", "result": 0.984}]}
{"smiles": "O=S(=O)(NCCSSCCNS(=O)(=O)c1cc(Cl)ccc1Cl)c1cc(Cl)ccc1Cl", "note": "(library stock concentration (final ~1000-fold dilution): 10 mM)", "values": [{"measurement": "NF-kB SEAP reporter activity", "setting": "RAW-Dual [1]; agonist: LPS (TLR4) 0.1 ug/mL", "result": 0.705}, {"measurement": "NF-kB SEAP reporter activity", "setting": "RAW-Dual [1]; [3]", "result": 0.705}, {"measurement": "NF-kB SEAP reporter activity", "setting": "RAW-Dual [1]; [4]", "result": 0.573}, {"measurement": "NF-kB SEAP reporter activity", "setting": "RAW-Dual [1]; [5]", "result": 0.312}]}
{"smiles": "Cc1cc([N+](=O)[O-])ccc1NS(=O)(=O)c1cc(Cl)ccc1Cl", "values": [{"measurement": "NF-kB SEAP reporter activity", "setting": "RAW-Dual [2]; agonist: Imiquimod (TLR7) […]", "result": 1.01}, {"measurement": "NF-kB SEAP reporter activity", "setting": "RAW-Dual [2]; agonist: MPLA (TLR4) […]", "result": 1.41}]}
